{
  "source": "PubChem BioAssay AID1159580",
  "about": "(chemical genetic matrix, 2015)",
  "assay": "chemical genetic growth profiling, strain panel (AID 1159580);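 note: tested at 20 µM; growth read once vehicle control cultures reached saturation at 30 °C; 1 = growth at the plate median or of vehicle wells; lower values mean less growth of the strain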",
  "settings": "S. cerevisiae deletion strains, growth OD",
  "note": "The campaign covered roughly 5,500 compounds. About 2,000 (36%) were called active. Another 18% or so got no clear call; they are omitted. The list shows a part of the results. A number with no mark means an inactive call. Cut-off read from the data, not from the text of the source: active = normalized growth mostly below about 0.91 (no sharp cut-off); inconclusive = no clear call, values can overlap the other calls; inactive = mostly above about 0.92.",
  "data": [
    {"smiles": "CC(C)Sc1c(Cl)cccc1NC(=O)Nc1ccccc1", "values": [
      {"measurement": "normalized growth", "setting": "locus YAR019C, strain CDC15, hits give low values", "result": 0.971},
      {"measurement": "normalized growth", "setting": "locus YBL105C, strain PKC1, hits give low values", "result": 0.97},
      {"measurement": "normalized growth", "setting": "locus YBR135W, strain CKS1, hits give low values", "result": 0.96},
      {"measurement": "normalized growth", "setting": "locus YBR136W, strain MEC1, hits give low values", "result": 0.959},
      {"measurement": "normalized growth", "setting": "locus YBR160W, strain CDC28, hits give low values", "result": 0.962},
      {"measurement": "normalized growth", "setting": "locus YDL017W, strain CDC7, hits give low values", "result": 0.968},
      {"measurement": "normalized growth", "setting": "locus YDL028C, strain MPS1, hits give low values", "result": 0.962},
      {"measurement": "normalized growth", "setting": "locus YDL101C, strain DUN1, hits give low values", "result": 0.976},
      {"measurement": "normalized growth", "setting": "locus YDL108W, strain KIN28, hits give low values", "result": 0.966},
      {"measurement": "normalized growth", "setting": "locus YDL132W, strain cdc53, hits give low values", "result": 0.974},
      {"measurement": "normalized growth", "setting": "locus YDL214C, strain PRR2, hits give low values", "result": 0.871},
      {"measurement": "normalized growth", "setting": "locus YDR052C, strain DBF4, hits give low values", "result": 0.973},
      {"measurement": "normalized growth", "setting": "locus YDR054C, strain cdc34, hits give low values", "result": 0.959},
      {"measurement": "normalized growth", "setting": "locus YDR226W, strain ADK1, hits give low values", "result": 0.976},
      {"measurement": "normalized growth", "setting": "locus YDR477W, strain SNF1, hits give low values", "result": 0.867},
      {"measurement": "normalized growth", "setting": "locus YER123W, strain YCK3, hits give low values", "result": 0.813},
      {"measurement": "normalized growth", "setting": "locus YER133W, strain GLC7, hits give low values", "result": 0.899},
      {"measurement": "normalized growth", "setting": "locus YFL009W, strain cdc4, hits give low values", "result": 0.97},
      {"measurement": "normalized growth", "setting": "locus YFL029C, strain CAK1, hits give low values", "result": 0.964},
      {"measurement": "normalized growth", "setting": "locus YFR003C, strain YPI1, hits give low values", "result": 0.957},
      {"measurement": "normalized growth", "setting": "locus YFR019W, strain FAB1, hits give low values", "result": 0.872},
      {"measurement": "normalized growth", "setting": "locus YFR028C, strain CDC14, hits give low values", "result": 0.963},
      {"measurement": "normalized growth", "setting": "locus YGR040W, strain KSS1, hits give low values", "result": 0.843},
      {"measurement": "normalized growth", "setting": "locus YGR052W, strain FMP48, hits give low values", "result": 0.937},
      {"measurement": "normalized growth", "setting": "locus YGR092W, strain DBF2, hits give low values", "result": 0.836},
      {"measurement": "normalized growth", "setting": "locus YHR030C, strain SLT2, hits give low values", "result": "0.666 (active)"},
      {"measurement": "normalized growth", "setting": "locus YHR079C, strain IRE1, hits give low values", "result": 0.898},
      {"measurement": "normalized growth", "setting": "locus YHR082C, strain KSP1, hits give low values", "result": 0.858},
      {"measurement": "normalized growth", "setting": "locus YHR205W, strain SCH9, hits give low values", "result": 0.788},
      {"measurement": "normalized growth", "setting": "locus YIL147C, strain SLN1, hits give low values", "result": 0.964},
      {"measurement": "normalized growth", "setting": "locus YJL095W, strain BCK1, hits give low values", "result": 0.803},
      {"measurement": "normalized growth", "setting": "locus YJL128C, strain PBS2, hits give low values", "result": 0.966},
      {"measurement": "normalized growth", "setting": "locus YJL157C, strain FAR1, hits give low values", "result": 0.895},
      {"measurement": "normalized growth", "setting": "locus YJR016C, strain ILV3, hits give low values", "result": 0.97},
      {"measurement": "normalized growth", "setting": "locus YJR066W, strain TOR1 (second series), hits give low values", "result": 0.915},
      {"measurement": "normalized growth", "setting": "locus YJR066W, strain TOR1, hits give low values", "result": 0.835},
      {"measurement": "normalized growth", "setting": "locus YKL048C, strain ELM1, hits give low values", "result": 0.874},
      {"measurement": "normalized growth", "setting": "locus YKL067W, strain YNK1, hits give low values", "result": 0.892},
      {"measurement": "normalized growth", "setting": "locus YKL101W, strain HSL1, hits give low values", "result": 0.891},
      {"measurement": "normalized growth", "setting": "locus YKL193C, strain SDS22, hits give low values", "result": 0.963},
      {"measurement": "normalized growth", "setting": "locus YKL203C, strain TOR2, hits give low values", "result": 0.891},
      {"measurement": "normalized growth", "setting": "locus YLR113W, strain HOG1, hits give low values", "result": "0.765 (active)"},
      {"measurement": "normalized growth", "setting": "locus YLR133W, strain CKI1, hits give low values", "result": 0.857},
      {"measurement": "normalized growth", "setting": "locus YLR403W, strain SFP1, hits give low values", "result": 0.863},
      {"measurement": "normalized growth", "setting": "locus YML070W, strain DAK1, hits give low values", "result": 0.869},
      {"measurement": "normalized growth", "setting": "locus YMR001C, strain CDC5, hits give low values", "result": 0.967},
      {"measurement": "normalized growth", "setting": "locus YMR205C, strain PFK2 (second series), hits give low values", "result": 0.863},
      {"measurement": "normalized growth", "setting": "locus YMR277W, strain FCP1, hits give low values", "result": 0.962},
      {"measurement": "normalized growth", "setting": "locus YNL006W, strain LST8, hits give low values", "result": 0.975},
      {"measurement": "normalized growth", "setting": "locus YNL020C, strain ARK1, hits give low values", "result": 0.861},
      {"measurement": "normalized growth", "setting": "locus YNL161W, strain CBK1, hits give low values", "result": 0.975},
      {"measurement": "normalized growth", "setting": "locus YNL183C, strain NPR1, hits give low values", "result": 0.827},
      {"measurement": "normalized growth", "setting": "locus YNL207W, strain RIO2, hits give low values", "result": 0.965},
      {"measurement": "normalized growth", "setting": "locus YNL222W, strain SSU72, hits give low values", "result": 0.964},
      {"measurement": "normalized growth", "setting": "locus YNL307C, strain MCK1 (second series), hits give low values", "result": 0.771},
      {"measurement": "normalized growth", "setting": "locus YOL078W, strain AVO1, hits give low values", "result": 0.964},
      {"measurement": "normalized growth", "setting": "locus YOL136C, strain PFK27, hits give low values", "result": 0.86},
      {"measurement": "normalized growth", "setting": "locus YOR061W, strain CKA2, hits give low values", "result": 0.895},
      {"measurement": "normalized growth", "setting": "locus YOR119C, strain RIO1, hits give low values", "result": 0.935},
      {"measurement": "normalized growth", "setting": "locus YOR231W, strain MKK1, hits give low values", "result": 0.883},
      {"measurement": "normalized growth", "setting": "locus YOR329C, strain SCD5, hits give low values", "result": 0.966},
      {"measurement": "normalized growth", "setting": "locus YPL031C, strain PHO85, hits give low values", "result": 0.853},
      {"measurement": "normalized growth", "setting": "locus YPL153C, strain RAD53, hits give low values", "result": 0.867},
      {"measurement": "normalized growth", "setting": "locus YPL204W, strain HRR25, hits give low values", "result": 0.839},
      {"measurement": "normalized growth", "setting": "locus YPL209C, strain IPL1, hits give low values", "result": 0.973},
      {"measurement": "normalized growth", "setting": "locus YPL256C, strain CLN2, hits give low values", "result": "0.803 (active)"},
      {"measurement": "normalized growth", "setting": "locus YPR025C, strain CCL1, hits give low values", "result": 0.961},
      {"measurement": "normalized growth", "setting": "locus YPR106W, strain ISR1, hits give low values", "result": 0.964},
      {"measurement": "normalized growth", "setting": "locus YPR111W, strain DBF20, hits give low values", "result": 0.951},
      {"measurement": "normalized growth", "setting": "strain NNK1, hits give low values", "result": 0.942},
      {"measurement": "normalized growth", "setting": "strain TSCII, hits give low values", "result": 0.963}
    ]}
  ]
}
